High-throughput results as filed in PubChem BioAssay.
The full list was thinned out, with hits kept by preference.
mHTT-CaM PPI inh – mHTT-calmodulin interaction abrogation; P42858; AlphaScreen His-mHTT/GST-CaM binding, luminescence; inhibition, % at 15 µM; actives 3.6% (n = 190,000); AID 1671202;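 further: 0% = both proteins with DMSO and 100% = one protein alone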
Target sequence (P42858 whole entry, looked up, stated change not applied): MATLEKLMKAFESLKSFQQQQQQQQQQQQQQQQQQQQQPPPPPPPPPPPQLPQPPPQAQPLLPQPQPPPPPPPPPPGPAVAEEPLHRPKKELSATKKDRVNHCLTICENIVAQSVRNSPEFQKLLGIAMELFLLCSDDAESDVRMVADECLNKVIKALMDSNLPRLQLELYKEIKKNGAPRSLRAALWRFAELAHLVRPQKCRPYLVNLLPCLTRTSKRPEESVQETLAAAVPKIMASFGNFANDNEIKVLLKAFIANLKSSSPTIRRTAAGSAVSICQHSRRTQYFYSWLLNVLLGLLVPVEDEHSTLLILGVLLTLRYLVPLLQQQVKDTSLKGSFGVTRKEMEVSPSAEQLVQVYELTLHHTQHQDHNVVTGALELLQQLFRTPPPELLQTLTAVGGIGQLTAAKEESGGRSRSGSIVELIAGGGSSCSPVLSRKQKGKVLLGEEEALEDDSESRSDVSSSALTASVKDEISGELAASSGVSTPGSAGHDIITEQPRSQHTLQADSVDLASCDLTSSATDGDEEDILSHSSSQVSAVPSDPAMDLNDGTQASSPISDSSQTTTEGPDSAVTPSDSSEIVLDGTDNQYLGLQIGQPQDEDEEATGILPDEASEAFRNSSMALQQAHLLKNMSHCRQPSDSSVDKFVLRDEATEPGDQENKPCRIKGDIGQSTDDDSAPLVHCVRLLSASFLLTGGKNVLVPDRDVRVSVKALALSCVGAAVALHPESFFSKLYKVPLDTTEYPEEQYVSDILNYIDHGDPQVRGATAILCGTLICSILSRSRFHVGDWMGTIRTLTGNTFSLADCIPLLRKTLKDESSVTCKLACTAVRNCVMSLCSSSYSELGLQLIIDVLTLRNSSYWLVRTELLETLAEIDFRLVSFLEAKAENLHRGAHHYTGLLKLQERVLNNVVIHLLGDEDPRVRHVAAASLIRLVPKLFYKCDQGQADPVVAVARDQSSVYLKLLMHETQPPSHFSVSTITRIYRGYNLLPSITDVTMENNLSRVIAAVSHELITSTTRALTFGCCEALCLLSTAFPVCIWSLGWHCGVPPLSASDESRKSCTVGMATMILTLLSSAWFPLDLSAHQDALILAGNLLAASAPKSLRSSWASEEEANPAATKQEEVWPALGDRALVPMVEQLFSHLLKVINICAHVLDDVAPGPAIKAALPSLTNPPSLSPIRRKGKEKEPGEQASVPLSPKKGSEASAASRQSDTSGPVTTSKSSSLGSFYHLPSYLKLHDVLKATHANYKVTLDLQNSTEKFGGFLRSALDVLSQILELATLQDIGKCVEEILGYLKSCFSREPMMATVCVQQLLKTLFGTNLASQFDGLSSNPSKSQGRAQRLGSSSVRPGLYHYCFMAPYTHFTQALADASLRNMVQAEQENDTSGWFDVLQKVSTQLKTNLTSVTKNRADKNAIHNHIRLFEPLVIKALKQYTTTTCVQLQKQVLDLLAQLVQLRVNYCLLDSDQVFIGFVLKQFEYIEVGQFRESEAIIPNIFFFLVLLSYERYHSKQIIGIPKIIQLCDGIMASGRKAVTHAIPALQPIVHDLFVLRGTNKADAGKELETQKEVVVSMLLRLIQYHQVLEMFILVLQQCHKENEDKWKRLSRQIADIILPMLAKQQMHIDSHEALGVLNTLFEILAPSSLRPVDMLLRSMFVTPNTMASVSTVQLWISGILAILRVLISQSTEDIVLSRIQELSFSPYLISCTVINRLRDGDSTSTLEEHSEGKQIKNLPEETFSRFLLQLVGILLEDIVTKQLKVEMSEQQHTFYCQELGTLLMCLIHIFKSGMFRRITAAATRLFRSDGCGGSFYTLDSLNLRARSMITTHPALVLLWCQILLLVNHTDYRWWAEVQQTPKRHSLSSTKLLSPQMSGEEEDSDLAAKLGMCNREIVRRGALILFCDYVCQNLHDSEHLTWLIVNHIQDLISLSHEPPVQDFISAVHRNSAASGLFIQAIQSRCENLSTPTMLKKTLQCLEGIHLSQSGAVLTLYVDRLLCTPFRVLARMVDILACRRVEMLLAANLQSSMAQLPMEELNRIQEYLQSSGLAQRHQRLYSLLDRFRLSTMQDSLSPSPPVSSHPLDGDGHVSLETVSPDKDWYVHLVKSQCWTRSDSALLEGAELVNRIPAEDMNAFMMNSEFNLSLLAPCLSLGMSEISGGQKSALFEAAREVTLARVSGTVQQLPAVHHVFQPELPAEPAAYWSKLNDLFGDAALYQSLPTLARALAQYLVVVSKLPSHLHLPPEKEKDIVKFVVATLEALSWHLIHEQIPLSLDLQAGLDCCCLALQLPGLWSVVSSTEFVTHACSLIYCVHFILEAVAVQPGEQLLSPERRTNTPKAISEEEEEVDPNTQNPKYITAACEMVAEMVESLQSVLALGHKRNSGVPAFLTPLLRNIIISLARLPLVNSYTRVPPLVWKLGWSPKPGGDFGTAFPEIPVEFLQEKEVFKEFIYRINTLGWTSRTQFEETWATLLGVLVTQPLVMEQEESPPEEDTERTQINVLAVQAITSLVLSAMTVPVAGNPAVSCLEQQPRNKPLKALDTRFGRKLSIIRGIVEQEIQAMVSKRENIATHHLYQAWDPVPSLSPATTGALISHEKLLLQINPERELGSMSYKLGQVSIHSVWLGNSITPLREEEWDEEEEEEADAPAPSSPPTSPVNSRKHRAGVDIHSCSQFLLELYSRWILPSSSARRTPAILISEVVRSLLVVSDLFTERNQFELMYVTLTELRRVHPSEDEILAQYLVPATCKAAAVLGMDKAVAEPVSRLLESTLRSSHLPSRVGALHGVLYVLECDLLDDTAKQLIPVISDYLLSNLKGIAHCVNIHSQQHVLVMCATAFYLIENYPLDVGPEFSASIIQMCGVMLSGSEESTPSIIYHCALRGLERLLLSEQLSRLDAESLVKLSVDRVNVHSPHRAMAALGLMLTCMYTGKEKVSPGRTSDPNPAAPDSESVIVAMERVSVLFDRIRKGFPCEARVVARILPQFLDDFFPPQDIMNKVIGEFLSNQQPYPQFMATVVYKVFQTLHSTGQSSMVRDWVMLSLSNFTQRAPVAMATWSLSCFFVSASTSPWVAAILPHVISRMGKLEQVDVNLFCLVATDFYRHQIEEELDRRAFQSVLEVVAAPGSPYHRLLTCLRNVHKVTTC
Pf apPOL inh – Pf-apPOL DNA polymerase inhibition; Recombinant Pf-apPOL, molecular beacon fluorescence, 1.5 h; AID 1794808; inhibition, % at 10 µM; actives 0.25% (n = 210,000)
* = called active by the depositor; . = not tested or not shown. No stated cut-off is given here; in the data, active means inhibition above about 50%; inactive means the rest.

SMILES	mHTT-CaM PPI inh	Pf apPOL inh
O=C(c1ccc(Cl)c(Cl)c1)N1CCN(c2ccc([N+](=O)[O-])c3cccnc23)CC1	8	1
CCCc1cc(C2CCCN2C(=O)c2ccnn2CC)no1 (stereo unspecified)	-1	-1
O=C(CN1C(=O)C(c2ccccc2)=NC12CCCCC2)Nc1ccc(F)c(F)c1	100*	-12
CN1C(=O)C2CCCCN2c2ccc(C(=O)N3CCC(Cc4ccccc4)CC3)cc21 (stereo unspecified)	87*	2
CCCC(=O)N1CCN(c2nc(C(C)C)c3c(c2C#N)CC(C)(C)OC3)CC1	0	89*
COc1ccc(N=c2oc3ccccc3cc2C(=O)NC(C)=O)cc1	1	4
Cc1ccc(-c2cn3cc(C(=O)NC(C)c4cccnc4)ccc3n2)cc1C (stereo unspecified)	53*	-3
Cc1cc(O)c(C(C[N+](=O)[O-])c2ccc(Cl)cc2Cl)c(=O)o1 (stereo unspecified)	3	2
CCCc1ccc(Oc2cn[nH]c2-c2ccc(O)cc2O)cc1	82*	4
CCCc1noc(-c2cccnc2N2CCCN(C(=O)Cc3ccccc3C)CC2)n1	-10	-8
Cc1ccc(C)c(Nc2nn3c(=O)c4cc(C)ccc4nc3s2)c1	0	-1
CCN1CCN(CC(O)COCCC23CC4CC(CC(C4)C2)C3)CC1 (stereo unspecified)	5	-14
C#CCN1C(=O)S/C(=C\c2cn(CC(=O)N3CCOCC3)c3ccccc23)C1=O	75*	-3
COc1cc(/C=C2\C(=O)ON=C2C)cc(Br)c1OCc1ccccc1F	64*	-4
O=CNC1CCCc2c1[nH]c1ccc(OCc3ccccc3)cc21 (stereo unspecified)	53*	-2
CC(CC(F)(F)F)C(=O)NC1CCc2[nH]c3ccc(Br)cc3c2C1 (stereo unspecified)	34	-3
Cc1nc(SCc2ccccc2)[nH]c(=O)c1CC(=O)O	-7	-16
O=C1C(c2ccccc2)=C(c2ccccc2)C(=O)N1O	7	-4
Cc1cccc(-c2nc(C3CCN(S(=O)(=O)c4ccccc4)CC3)no2)c1	-5	-4
Cc1[nH]n(-c2cccc(Cl)c2)c(=O)c1C=Nc1ccccc1O	32	-2
N#CC1=C(N)Oc2cc(O)ccc2C1c1ccc(Br)cc1 (stereo unspecified)	27	-13
Cc1cccc(-c2nnc(C)c(N3CCc4ccccc4C3)n2)c1	100*	-1
Cc1nnc2c3cnn(-c4ccccc4)c3nc(C)n12	0	4
O=C(c1cc(Cl)cc(Cl)c1)N1CCC(=O)N([C@H](COCc2ccccc2)Cc2ccccc2)CC1	92*	-3
CC1CCC2C(=O)N(Cc3ccccc3)C(=O)C2C1 (stereo unspecified)	-12	-2
SMILES	mHTT-CaM PPI inh	Pf apPOL inh
O=C(CN1CCC2(CC1)N=C(c1cccc(Cl)c1)C(=O)N2)Nc1ccc2c(c1)OCO2	53*	-1
CC1NC2(C(=O)N(C/C=C/c3ccccc3)c3ccccc32)C2C(=O)N(c3ccccc3)C(=O)C12 (stereo unspecified)	47	3
Cc1cccc(N2CC(C(=O)NCc3cccnc3)CC2=O)c1 (stereo unspecified)	2	-1
CCSc1ccc(Cc2nnc(NC(=O)c3ccc(S(=O)(=O)N(C)C)cc3)o2)cc1	61*	-253
COc1ccc(-c2[nH]n(-c3nc4ccccc4s3)c(=O)c2C=NCc2ccccn2)cc1	84*	-6
CCS(=O)(=O)c1ccc(-c2nnc(NC(=O)c3ccc(Br)o3)o2)cc1	-3	-2
O=C1CCCC(=O)N1c1ccc(NC2CCCc3ccccc32)c([N+](=O)[O-])c1 (stereo unspecified)	63*	-19
O=C(c1ccc2c(c1)CC(=O)N2Cc1ccccc1)N1CCCCC1	33	-5
c1ccc(C2=NCCn3cccc32)cc1	-4	-6
O=CNC1CCCc2c1[nH]c1ccc(Cl)cc21 (stereo unspecified)	5	2
O=C(Nc1nnc(-c2ccco2)o1)C1c2ccccc2Oc2ccccc21	-1	8
COc1ccccc1-n1cc2c(c1-c1ccccc1)c(=O)n(C)c(=O)n2C	26	-8
COc1cccc(-c2csc(Nc3cc(C)ccn3)n2)c1	32	-4
CCN(CC)CCNC(=O)c1cn(CC)c(=O)c2cc(OC)c(OC)cc12	1	3
Cc1cccc(CN2CCCn3nc(C(=O)NCCN4CCN(C)CC4)cc3C2=O)c1	7	0
O=C(Nc1ccc(F)cc1F)N1CCC2(CC1)Nc1ccccc1-n1cccc12	54*	7
Cc1csc(SCCn2c(N3CCC(C(N)=O)CC3)nc3c2c(=O)[nH]c(=O)n3C)n1	-10	0
CN(CC(=O)Nc1cccc(Cl)c1)S(=O)(=O)c1ccc2[nH]c3c(c2c1)CCCC3	55*	-1
COc1ccc(OC)c(N2CCN(CC(=O)N3CCCc4ccccc43)C2=O)c1	-9	-2
O=C(CCCOc1ccccc1)N1CCN(Cc2ccccc2)CC1	8	-1
CCOc1ccc(C(=O)NCC2(O)CCCC2)cc1	0	-8
CNC(=O)c1ccc2c(c1)n(Cc1ccc(F)cc1)c(=O)c1ccnn12	2	-11
Cc1cn(CCC(=O)Nc2ccc(-n3ccc(C(F)(F)F)n3)cc2)c2ccccc12	.	-15
COc1ccc(C)cc1NC(=O)N1CC=C(c2cn(C(C)C)c3ncccc23)CC1	53*	-4
O=S(=O)(c1ccc(-c2csc(=Nc3ccccc3)n2CCCO)cc1)N1CCCCC1	51*	0
SMILES	mHTT-CaM PPI inh	Pf apPOL inh
O=C(NC1CC1)C1CCN(c2cnc(N3CCCCCC3)nc2)CC1	-4	-4
Cn1nc(C(=O)NCc2ccccc2)c2c1CCN(C(=O)c1ccccc1Cl)C2	34	-10
O=C(Cn1nc(-c2ccc(Cl)cc2)c2ccccc2c1=O)Nc1ccc(Cl)cc1	9	12
Cc1ccc2c(Nc3ccc(Cl)cc3)c(C(=O)N3CCSCC3)cnc2n1	0	-1
Cc1ccc(-c2nc(C(=O)NC3CCCC3)cs2)n1C	42	0
COC(=O)c1ccc(Cn2c(=O)n(Cc3ccc(OC)cc3)c(=O)c3ncccc32)cc1	3	-8
CNc1ccc(C(=O)N2CCOC(COc3ccc4c(c3)CCCC4)C2)cc1 (stereo unspecified)	52*	-7
COc1ccc(C(=O)N2CCC(COc3ccc(C(=O)N4CCCCC4)cc3)CC2)cc1	9	-2
CCOC(=O)c1cccc(NC(=O)N2CCOc3ccc(Cl)cc32)c1	-18	0
Cc1ccc(NC(=O)N2CCCC2c2c(C)noc2C)c(Cl)c1 (stereo unspecified)	-5	0
COc1ccc(CNc2ccc3[nH]ncc3c2)cc1C	65*	12
Cc1noc(C)c1CC(=O)N1CCCC2(C1)Nc1ccccc1NC2=NC(C)(C)C (stereo unspecified)	34	-2
CCOc1cc(C(=O)Nc2cccc(C(C)=O)c2)cc(OCC)c1OCC	8	1
CCOc1ccc(Nc2cc(C)nc3ccc(Cl)cc23)cc1	2	-2
O=C(Nc1ccn(Cc2ccc(F)cc2)n1)C1c2ccccc2Oc2ccccc21	-11	-9
CCn1c(SC)nnc1-c1nn(C)c2c1CN(C(=O)c1ccc(C#N)cc1)CC2	-1	-6
O=C(c1ccccc1)N1CCC(CCNS(=O)(=O)c2ccc3c(c2)CCCC3)CC1	60*	4
O=C1N(CC[C@@H](O)c2ccccc2)CCC12CCC(c1ccccc1)CC2 (stereo partly specified)	-3	-10
